Assay [1] concerns the target Lysosomal acid glucosylceramidase (Homo sapiens) (UniProt P04062). The experiment in a line: Glucocerebrosidase-p2 (AID 348; in the data active means potency below about 10 µM; further: potency means the concentration at half of the fitted maximal effect). Conditions: purified GBA, blue fluorogenic substrate, 40 min. In outline:
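Compounds titrated from 0.6 nM upwards against 0.2 nM enzyme in pH 5.9 citric acid/KH2PO4, taurocholate, tween-20; blue fluorogenic substrate 80 uM, 40 min room temperature, stopped and read Ex 365/Em 440 for AC50.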

Assay [2] is described as follows: AP1 Signaling Pathway (AID 357; active means well fitted curve in either direction with a large enough effect, not every such curve was filed as active;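 further: ME-180 reporter cells stimulated with EGF at its EC50 level; on the % scale 0 is the no-effect control and ±100 the full control effect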). To be noted: ME-180 AP-1-bla reporter, EGF-induced, beta-lactamase ratio, 5 h; at 7.69 µM (top of the series) unless noted. In outline:
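AP-1-bla ME-180 cells, Opti-MEM + 0.5% dialyzed FBS, plated overnight 37 °C. Cpd titration + EC50 EGF, 5 h 37 °C. CCF4 2.5 h RT; ex 405, em 460/530 ratio → %activity, AC50.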

Assay [3] concerns the target Cytochrome P450 1A2 (Homo sapiens) (UniProt P05177). The experiment in a line: p450-cyp1a2 (AID 410; calls by dose curve; further: potency means the concentration at half of the fitted maximal effect;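 on activity change, negative = inhibition: -100% = full effect of reference inhibitor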). Conditions: recombinant CYP1A2, luciferin-ME demethylation, luminescence; series mostly up to 57 µM. In a few lines: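 Inhibition was calculated relative to 57 uM furafylline (full inhibition). The reaction used human CYP1A2 at 20nM with Luciferin-ME at its Km, 100uM, driven by an NADPH-regenerating system for 60 min at room temperature.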

Assay [4] is described as follows: NFAT Signaling Pathway (AID 444; active means well fitted curve in either direction with a large enough effect, not every such curve was filed as active;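 further: carbachol stimulus at about its EC50 of 1 µM final; on the % scale 0 is the no-effect control and ±100 the full control effect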). Conditions: Jurkat NFAT-bla M1, carbachol, beta-lactamase ratio, 5 h; at 7.69 µM (top of the series) unless noted. In a few lines:
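Jurkat cells with NFAT-driven β-lactamase reporter and co-expressed M1 receptor, stimulated with carbachol (final 1 uM, ~EC50), compound titration, 5 h at 37 °C. CCF4 loaded 1 h at RT; 460/530 nm ratio gave %activity and AC50.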

The nature of assay [5]: Stat Signaling Pathway (AID 446; active means well fitted curve in either direction with a large enough effect, not every such curve was filed as active;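 further: ME-180 cervical cancer cells given 40 pM IL-6 alongside compound; SIE-controlled beta-lactamase reporter measured as 460/530 nm FRET emission ratio; on the % scale 0 is the no-effect control and ±100 the full control effect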). Conditions: ME-180 SIE beta-lactamase reporter, IL-6 stimulated, 5 h; at 7.69 µM (top of the series) unless noted. In outline:
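ME-180 SIE-bla cells; overnight plating; cpd + IL-6 40 pM, 5 h, 37 C; LiveBLAzer 2.5 h RT; 460/530 nm emission ratio. Normalized to 300 pM IL-6 and 125 nM JAK inhibitor controls.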

Assay [6] has as its target Glucocorticoid receptor (Homo sapiens) (UniProt P04150). The experiment in a line: GR-GFP Redistribution (AID 450;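 active means compounds whose dose series gives a full or clear partial fitted curve of increased nuclear translocation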; further: potency means the concentration at half of the fitted maximal effect). Conditions: U2OS GR-GFP nuclear translocation, laser cytometry, 2 h.
The target is the same in assay [7]. The experiment in a line: GR-EFC Redistribution (AID 451; calls by dose curve; further: potency means the concentration at half of the fitted maximal effect). To be noted: CHO-K1 GR-EFC translocation, beta-gal luminescence, 2 h. In outline:
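CHO-K1 cells expressing nuclear EA and GR-ED fragments of b-gal; compounds titrated up to 46 uM final, 2 h at 37 C. GR nuclear translocation read as complemented b-gal luminescence after 1 h RT detection.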

The target in assay [8] is Mitogen-activated protein kinase 10 (Mus musculus) (UniProt Q61831). Briefly: JNK3 AlphaScreen Assay (AID 530; active means well fitted curve in either direction with a large enough effect, not every such curve was filed as active;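 further: kinase came from lysate of stimulated human HepG2 cells; signal reports phosphorylation of biotinylated GST-cJun 1-79 at Ser73 with 10 µM ATP; on the % scale 0 is the no-effect control and ±100 the full control effect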). To be noted: JNK3 lysate, c-Jun phosphorylation; series mostly up to 57.1 µM. In outline: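 qHTS format: compounds tested as titrations against IL-1beta/TNF-alpha-activated HepG2 lysate JNK3 with biotin-GST-cJun substrate and 10 uM ATP at room temperature. Loss of anti-phospho-cJun AlphaScreen signal indicates inhibition.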
In general terms: Bead proximity is the source of the signal in Alpha formats.

Assay [9] has as its target 3',5'-cyclic-AMP phosphodiesterase 4B (Homo sapiens) (UniProt Q07343). Briefly: qHTS Assay for Inhibitors of PDE-IV (AID 607; active means well fitted activation curve with a large enough effect in the main read-out, with a control signal flat, not every such curve was filed as active; further: % of control where 0% means no effect). Conditions: HEK293 ACTOne CNG channel cells, membrane potential fluorescence; series mostly up to 22.9 µM. In outline:
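ACTOne HEK293 cells carry a modified cAMP-gated CNG channel and express endogenous PDE4; plated 1000 cells/well, compounds up to 22.9 uM final. Membrane-potential dye fluorescence (ex 535/em 590) was read; parental cells received 10 uM forskolin + 100 uM RO 20-1724.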
A general note: In qHTS, concentration-response curves come from the screen itself.

Assay [10] has as its target Cytochrome P450 2C19 (Homo sapiens) (UniProt P33261). Briefly: qHTS Assay for Inhibitors and Substrates of Cytochrome P450 2C19 (AID 899). Further: on the % scale 0 is the no-effect control and ±100 the full control effect; nearly all actives have a fitted effect of over 60% in size. Conditions: recombinant CYP2C19, luciferin-H EGE luminescence; series mostly up to 57.1 µM. In a few lines: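 Signal comes from luciferase acting on luciferin released by CYP2C19-mediated hydroxylation of Luciferin-H EGE, 10uM (KM). Assay mix: 5nM enzyme, 50mM KPO4; 60 min at 37C with NADPH regeneration. Data normalized against 57uM ketoconazole.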

The nature of assay [11]: qHTS Assay for Lipid Storage Modulators (AID 1519; calls by dose curve). To be noted: Drosophila S3 cells, BODIPY lipid droplet/cell ratio, laser cytometry, cells loaded with oleic acid; for activity change, negative = inhibition: at 57.5 µM (top of the series). In a few lines: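 Cells seeded at 5,000 per well were treated with compounds over a concentration series and loaded with oleic acid (400 uM, as added). Lipid droplet fluorescence (488 nm excitation, 500-530 nm channel) was read by laser-scanning cytometry and normalized to 20 uM Triacsin C.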

In assay [12] the target is Dual specificity protein kinase CLK4 (Homo sapiens) (UniProt Q9HAZ1). The experiment in a line: qHTS Assay for Inhibitors of CDC-like Kinase 4 (ADP-Glo Assay) (AID 1771). Further: nearly all actives have a fitted effect of over 70% in size. Further: potency means the concentration at half of the fitted maximal effect. To be noted: recombinant CLK4, ADP-Glo luminescence; series mostly up to 80 µM. In a few lines: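 Kinase reaction: Clk4 at 25 nM, RS repeat peptide substrate at 100 uM, ATP at 1 uM, 1 hr, room temperature. Product ADP detected as luciferase signal via ADP-Glo.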

Assay [13] has the same target. The experiment in a line: qHTS Assay for Inhibitors of CDC-like Kinase 4 (ADP-FP Assay) (AID 1795). Further: nearly all actives have a fitted effect of over 60% in size. Further: potency means the concentration at half of the fitted maximal effect. Conditions: Transcreener ADP fluorescence polarization; series mostly up to 50 µM. In a few lines:
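Recombinant human Clk4 (6.25 nM) phosphorylated RS repeat peptide (100 uM) with 1 uM ATP in Tris pH 7.5/MgCl2/EGTA/DTT/Triton buffer for one hour. ADP was quantified by Transcreener competitive fluorescence polarization against an ADP calibration curve.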

For assay [14], the target named is Ubiquitin carboxyl-terminal hydrolase 1 (Homo sapiens) (UniProt O94782). The experiment in a line: Inhibitors of USP1/UAF1: Pilot qHTS (AID 504865).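 Further: rhodamine fluorescence freed from ubiquitin-rhodamine substrate followed over time; top concentration of the series differs between compounds; on the % scale 0 is the no-effect control and ±100 the full control effect; nearly all actives have a fitted effect of over 35% in size.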 To be noted: purified USP1/UAF1, Ub-rhodamine cleavage fluorescence; series mostly up to 54.9 µM. In outline: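 USP1/UAF1 complex (1nM) preincubated with compound 15 min at room temperature, then Ub-Rho substrate (150nM final) added. Fluorescence read kinetically at 480/540 nm, 6 reads every 60 seconds. Buffer: 50mM HEPES pH 7.8, 0.5mM EDTA, 0.1 mg/ml BSA, 1mM TCEP, 0.01% Tween-20.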

The nature of assay [15]: Primary qHTS for small molecule stabilizers of the endoplasmic reticulum resident proteome: Secreted ER Calcium Modulated Protein (SERCaMP) assay (AID 1508630). Further: on the % scale 0 is the no-effect control and ±100 the full control effect. To be noted: SH-SY5Y GLuc-SERCaMP (Gaussia luciferase released on ER calcium loss) secretion, thapsigargin, luminescence; series mostly up to 38.4 µM. In a few lines:
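GLuc-SERCaMP-expressing SH-SY5Y cells, pretreated 16 h with compound, are challenged with thapsigargin to empty ER calcium stores; after 4 h, coelenterazine is added directly to the medium and luminescence is imaged.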

Assay [16] addresses Cytochrome P450 3A4 (Homo sapiens) (UniProt P08684). Briefly: qHTS Assay for Activators of Cytochrome P450 3A4 (AID 885). Further: nearly all actives have a fitted effect of over 65% in size. Conditions: recombinant CYP3A4, Luciferin-PPXE luminescence, 60 min; series mostly up to 57.1 µM. In a few lines:
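20nM CYP3A4 + 25uM Luciferin-PPXE (=KM), 200mM KPO4; cpd 10 min RT; NADPH regen, 60 min RT; stop w/ detection buffer, 20 min; luminescence. Normalized to 57 uM ketoconazole.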

For assay [17], the target named is Dual specificity protein kinase CLK4 (Homo sapiens) (UniProt Q9HAZ1). Briefly: qHTS Assay for Inhibitors of CDC-like Kinase 4 (Kinase-Glo Assay) (AID 1770). Further: on the % scale 0 is the no-effect control and ±100 the full control effect; nearly all actives have a fitted effect of over 65% in size. Conditions: recombinant Clk4, Kinase-Glo ATP depletion luminescence; series mostly up to 66.7 µM. In outline: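 Recombinant human Clk4 (25 nM) phosphorylated RS repeat peptide (100 uM) with 1 uM ATP in Tris pH 7.5/MgCl2/EGTA/DTT/Triton buffer for 4.5 h at room temperature. Residual ATP was quantified by Kinase-Glo luciferase luminescence.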

Assay [18] in a line: qHTS Assay for Identification of Small Molecule Agonists for Hypoxia Response Element Signaling Pathway (AID 914; active means well fitted activation curve with a large enough effect in the signal ratio, with a control signal flat, not every such curve was filed as active; the % refers to the signal ratio; further: potency means the concentration at half of the fitted maximal effect). Conditions: ME-180 (cervical carcinoma) HRE-bla reporter, beta-lactamase ratio, CoCl2, 17 h; activation: stronger effect = higher value. In a few lines:
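Reporter activity (beta-lactamase, CCF4 460nm/530nm ratio) in HRE-bla ME-180 cells is recorded after 17 h compound exposure with EC50 CoCl2 at 37 degrees Celsius. AC50 values come from titration data.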

[19] abbreviates: measured here: cell count channel max response.
[20] abbreviates: measured here: lipid channel max response.

Records with an inconclusive call do not appear. Activity calls are given as the source filed them. Unless noted, the call rests on the fitted dose curve; in most records, active means well fitted curve in the direction sought with a large enough effect; inconclusive means small, poorly fitted or top-dose-only effect, or another doubt; inactive means no such curve, though single readings can be large; an effect the other way counts as inactive or inconclusive.

Sequence of Cytochrome P450 1A2 (Homo sapiens) (P05177 whole entry, looked up): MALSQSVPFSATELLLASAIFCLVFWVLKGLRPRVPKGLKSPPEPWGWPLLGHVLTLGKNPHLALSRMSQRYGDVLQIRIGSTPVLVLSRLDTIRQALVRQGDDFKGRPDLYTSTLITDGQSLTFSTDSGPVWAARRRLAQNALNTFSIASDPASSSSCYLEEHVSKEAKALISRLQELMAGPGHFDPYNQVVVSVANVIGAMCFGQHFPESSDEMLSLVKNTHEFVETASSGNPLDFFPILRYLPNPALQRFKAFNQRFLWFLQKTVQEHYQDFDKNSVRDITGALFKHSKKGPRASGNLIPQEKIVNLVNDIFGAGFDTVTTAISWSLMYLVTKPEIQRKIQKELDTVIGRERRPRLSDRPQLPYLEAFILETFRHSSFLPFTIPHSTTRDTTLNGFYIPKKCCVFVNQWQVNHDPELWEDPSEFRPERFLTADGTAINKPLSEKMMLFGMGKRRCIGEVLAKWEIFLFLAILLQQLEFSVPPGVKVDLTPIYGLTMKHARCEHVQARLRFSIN
Sequence of Glucocorticoid receptor (Homo sapiens) (P04150 whole entry, looked up): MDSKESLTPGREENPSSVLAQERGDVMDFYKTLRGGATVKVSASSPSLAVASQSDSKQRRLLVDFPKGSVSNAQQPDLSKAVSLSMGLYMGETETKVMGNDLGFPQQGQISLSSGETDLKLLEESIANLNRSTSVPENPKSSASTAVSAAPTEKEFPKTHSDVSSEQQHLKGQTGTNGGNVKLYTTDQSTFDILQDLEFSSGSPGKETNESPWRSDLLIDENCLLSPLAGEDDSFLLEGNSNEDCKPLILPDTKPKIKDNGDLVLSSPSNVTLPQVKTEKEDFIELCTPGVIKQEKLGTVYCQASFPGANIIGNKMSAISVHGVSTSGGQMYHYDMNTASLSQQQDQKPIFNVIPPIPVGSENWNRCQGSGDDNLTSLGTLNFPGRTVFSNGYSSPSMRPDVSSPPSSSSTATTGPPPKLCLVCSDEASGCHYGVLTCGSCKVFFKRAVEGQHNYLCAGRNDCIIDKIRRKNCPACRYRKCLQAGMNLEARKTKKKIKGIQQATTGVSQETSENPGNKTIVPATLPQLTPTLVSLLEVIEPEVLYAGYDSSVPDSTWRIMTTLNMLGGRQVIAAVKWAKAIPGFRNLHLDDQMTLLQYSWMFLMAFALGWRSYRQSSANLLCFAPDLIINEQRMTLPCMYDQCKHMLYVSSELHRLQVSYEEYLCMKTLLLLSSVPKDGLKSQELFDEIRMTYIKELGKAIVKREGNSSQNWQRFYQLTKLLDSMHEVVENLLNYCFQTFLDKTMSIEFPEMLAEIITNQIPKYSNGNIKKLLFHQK
Sequence of Ubiquitin carboxyl-terminal hydrolase 1 (Homo sapiens) (O94782 whole entry, looked up): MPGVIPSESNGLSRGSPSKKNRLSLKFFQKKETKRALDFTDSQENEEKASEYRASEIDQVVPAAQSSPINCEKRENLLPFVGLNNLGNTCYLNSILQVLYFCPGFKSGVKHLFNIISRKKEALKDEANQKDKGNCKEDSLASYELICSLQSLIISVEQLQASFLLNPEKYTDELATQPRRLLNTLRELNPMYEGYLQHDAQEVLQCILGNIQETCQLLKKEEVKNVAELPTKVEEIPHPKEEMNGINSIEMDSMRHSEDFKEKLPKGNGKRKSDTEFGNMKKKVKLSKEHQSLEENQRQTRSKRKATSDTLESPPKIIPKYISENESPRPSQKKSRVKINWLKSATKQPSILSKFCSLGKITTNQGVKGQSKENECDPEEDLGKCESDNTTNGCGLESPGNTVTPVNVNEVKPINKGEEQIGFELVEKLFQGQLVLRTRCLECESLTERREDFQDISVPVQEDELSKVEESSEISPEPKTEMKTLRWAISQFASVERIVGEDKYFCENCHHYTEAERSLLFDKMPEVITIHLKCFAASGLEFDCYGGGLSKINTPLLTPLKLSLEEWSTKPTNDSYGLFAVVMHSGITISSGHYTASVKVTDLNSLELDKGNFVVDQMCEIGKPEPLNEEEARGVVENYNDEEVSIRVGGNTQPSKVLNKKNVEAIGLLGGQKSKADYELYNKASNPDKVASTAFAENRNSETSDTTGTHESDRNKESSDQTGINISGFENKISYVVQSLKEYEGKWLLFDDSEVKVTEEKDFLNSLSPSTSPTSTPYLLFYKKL
Sequence of 3',5'-cyclic-AMP phosphodiesterase 4B (Homo sapiens) (Q07343 whole entry, looked up): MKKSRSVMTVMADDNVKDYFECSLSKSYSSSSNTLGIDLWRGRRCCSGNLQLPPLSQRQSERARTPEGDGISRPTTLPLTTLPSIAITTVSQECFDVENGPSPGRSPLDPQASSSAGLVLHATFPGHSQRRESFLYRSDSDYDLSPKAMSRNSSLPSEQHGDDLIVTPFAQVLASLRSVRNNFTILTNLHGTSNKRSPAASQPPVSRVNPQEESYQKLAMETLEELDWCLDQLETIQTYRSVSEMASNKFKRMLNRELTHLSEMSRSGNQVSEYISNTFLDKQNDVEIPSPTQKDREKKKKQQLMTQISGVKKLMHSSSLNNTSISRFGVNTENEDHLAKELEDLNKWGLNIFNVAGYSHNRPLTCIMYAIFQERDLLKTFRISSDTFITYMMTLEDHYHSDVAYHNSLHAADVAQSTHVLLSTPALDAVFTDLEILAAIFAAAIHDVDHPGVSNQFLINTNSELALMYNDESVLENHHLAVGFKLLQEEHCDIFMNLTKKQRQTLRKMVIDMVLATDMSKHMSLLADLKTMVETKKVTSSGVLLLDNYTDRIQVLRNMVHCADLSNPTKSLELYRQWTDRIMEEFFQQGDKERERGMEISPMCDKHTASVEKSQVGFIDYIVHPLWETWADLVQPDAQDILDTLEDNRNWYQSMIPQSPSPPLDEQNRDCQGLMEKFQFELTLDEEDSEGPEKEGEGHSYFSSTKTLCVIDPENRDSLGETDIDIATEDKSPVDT
Sequence of Dual specificity protein kinase CLK4 (Homo sapiens) (Q9HAZ1 whole entry, looked up): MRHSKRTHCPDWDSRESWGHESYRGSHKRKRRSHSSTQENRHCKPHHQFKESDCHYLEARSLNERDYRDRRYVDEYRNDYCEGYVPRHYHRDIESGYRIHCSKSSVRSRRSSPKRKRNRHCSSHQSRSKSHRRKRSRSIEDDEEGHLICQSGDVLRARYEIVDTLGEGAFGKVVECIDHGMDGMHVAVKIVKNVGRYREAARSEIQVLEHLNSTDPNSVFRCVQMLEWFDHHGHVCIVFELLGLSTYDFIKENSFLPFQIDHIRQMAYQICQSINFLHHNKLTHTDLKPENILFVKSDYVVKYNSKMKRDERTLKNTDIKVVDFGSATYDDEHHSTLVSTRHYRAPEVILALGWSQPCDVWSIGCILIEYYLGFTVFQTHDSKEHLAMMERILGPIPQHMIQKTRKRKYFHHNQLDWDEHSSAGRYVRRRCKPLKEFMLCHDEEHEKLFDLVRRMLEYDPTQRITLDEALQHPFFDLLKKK
Sequence of Lysosomal acid glucosylceramidase (Homo sapiens) (P04062 whole entry, looked up): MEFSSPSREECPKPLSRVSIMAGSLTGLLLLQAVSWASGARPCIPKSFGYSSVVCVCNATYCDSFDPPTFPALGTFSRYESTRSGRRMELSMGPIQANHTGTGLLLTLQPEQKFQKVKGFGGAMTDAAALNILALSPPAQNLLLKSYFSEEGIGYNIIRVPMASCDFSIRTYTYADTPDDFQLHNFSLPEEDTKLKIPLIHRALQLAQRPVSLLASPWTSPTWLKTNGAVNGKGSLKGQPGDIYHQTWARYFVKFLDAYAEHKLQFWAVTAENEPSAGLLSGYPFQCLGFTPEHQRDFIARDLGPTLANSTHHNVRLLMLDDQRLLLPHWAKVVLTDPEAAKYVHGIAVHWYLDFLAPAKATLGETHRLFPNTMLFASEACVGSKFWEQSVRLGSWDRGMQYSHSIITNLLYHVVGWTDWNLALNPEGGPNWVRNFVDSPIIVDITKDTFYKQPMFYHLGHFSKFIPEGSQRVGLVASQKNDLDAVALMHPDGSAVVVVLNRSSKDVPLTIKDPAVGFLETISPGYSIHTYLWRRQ
Sequence of Cytochrome P450 3A4 (Homo sapiens) (P08684 whole entry, looked up): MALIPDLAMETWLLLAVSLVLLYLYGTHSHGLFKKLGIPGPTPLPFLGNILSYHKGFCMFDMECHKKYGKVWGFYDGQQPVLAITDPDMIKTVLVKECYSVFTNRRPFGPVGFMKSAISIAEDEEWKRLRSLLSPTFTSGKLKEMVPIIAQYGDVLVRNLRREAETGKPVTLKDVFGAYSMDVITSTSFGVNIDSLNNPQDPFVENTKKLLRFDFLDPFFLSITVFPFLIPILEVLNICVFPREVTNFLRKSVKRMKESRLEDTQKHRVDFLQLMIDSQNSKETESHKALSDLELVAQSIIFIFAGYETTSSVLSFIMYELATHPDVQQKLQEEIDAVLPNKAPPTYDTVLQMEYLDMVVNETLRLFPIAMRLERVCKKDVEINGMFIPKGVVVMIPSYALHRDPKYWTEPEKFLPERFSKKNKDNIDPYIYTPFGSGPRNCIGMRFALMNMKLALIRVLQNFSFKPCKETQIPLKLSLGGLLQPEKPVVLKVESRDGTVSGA
Sequence of Cytochrome P450 2C19 (Homo sapiens) (P33261 whole entry, looked up): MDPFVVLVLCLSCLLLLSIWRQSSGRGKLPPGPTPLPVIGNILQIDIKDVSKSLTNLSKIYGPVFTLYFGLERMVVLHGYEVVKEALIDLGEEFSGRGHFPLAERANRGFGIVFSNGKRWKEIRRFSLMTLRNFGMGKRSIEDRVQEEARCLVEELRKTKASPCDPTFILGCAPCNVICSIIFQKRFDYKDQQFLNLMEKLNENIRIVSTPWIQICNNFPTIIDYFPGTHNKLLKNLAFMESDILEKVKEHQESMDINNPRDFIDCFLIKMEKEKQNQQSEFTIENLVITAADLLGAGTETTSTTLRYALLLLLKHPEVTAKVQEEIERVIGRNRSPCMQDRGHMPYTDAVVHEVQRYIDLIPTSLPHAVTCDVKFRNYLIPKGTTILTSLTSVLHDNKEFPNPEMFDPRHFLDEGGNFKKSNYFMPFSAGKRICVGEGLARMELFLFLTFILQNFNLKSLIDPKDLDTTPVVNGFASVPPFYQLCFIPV

Consider `COc1cccc(-c2cncnc2NC2CCNCC2)c1`, for which the Potency is > 11.4 µM (inactive) in [1], > 46 µM (inactive) in assay [6] and > 46 µM (inactive) in assay [7]. The activity change, negative = inhibition in assay [2] was -6.98% (inactive); in assay [4], 9.29% (inactive); in assay [11], 2.06% (inactive). Besides, the Potency result in [3], in assay [9], in [10], in [12], in [13] and in assay [14] was “inactive” each time. Also, the Potency result in assay [15] was “inactive”. In [5], the activity, negative = inhibition is 13.9% (inactive). Further, the compound was called inactive in [8]. The max response in [11] (setting [19]) came out at 12.6%; in [11] (setting [20]), 15.6%.

As for `COc1ccccc1-c1ccc2ncnc(NC3CCNCC3)c2c1`, the Potency was > 11.4 µM (inactive) in assay [1], > 46 µM (inactive) in [6] and > 46 µM (inactive) in assay [7]. Besides, the activity change, negative = inhibition is 2.47% (inactive) in [2], 5.17% (inactive) in [4] and 4.79% (inactive) in assay [11]. Also, the activity, negative = inhibition in assay [5] was 3.74% (inactive). In assay [8], the call was inactive. Also, the Potency entry in assay [9], in [12], in assay [13], in [14] and in assay [15] was “inactive” throughout. For the same compound, the max response is 10.6% in assay [11] (setting [19]) and 12.3% in assay [11] (setting [20]).

In the case of `COc1ccccc1-c1cncnc1NCCNC(C)=O`, the figures for the activity change, negative = inhibition in [2], in [4] and in assay [11] were -8.57% (inactive), 1.19% (inactive) and 0.0705% (inactive), respectively. Moreover, the Potency entry in assay [3], in [9], in [16], in assay [17], in assay [13] and in assay [14] was “inactive” throughout. The Potency result in assay [15] was “inactive”. In addition, in [5], the activity, negative = inhibition is 2.82% (inactive). Further, in [7], the Potency was > 46 µM (inactive). In addition, the compound was called inactive in assay [8]. The max response in assay [11] (setting [19]) worked out at 19.9%; in [11] (setting [20]), 19%.

As for `CN1CCN(c2ncc3nc(-c4ccc(Cl)cc4)c(=O)n(-c4ccccc4)c3n2)CC1`, the Potency in assay [1] was > 11.4 µM (inactive); in [6], > 9.22 µM (inactive); in assay [7], > 46 µM (inactive). Also, the activity change, negative = inhibition in assay [11] is 4.1% (inactive). Moreover, the max response in [11] (setting [19]) was 13.9%; in assay [11] (setting [20]), 16.4%. The Potency result in [17], in [13], in [14] and in [15] was “inactive” throughout.

As to `CCNc1ncc2nc(-c3ccc(F)cc3)c(=O)n(CCOC)c2n1`, the Potency in assay [1] was > 11.4 µM (inactive); in assay [3], 2 µM (active); in assay [6], > 9.22 µM (inactive); in assay [7], > 46 µM (inactive). Besides, the values for the activity change, negative = inhibition in assay [2], in assay [4] and in [11] were -5.66% (inactive), -3.34% (inactive) and 6.73% (inactive), respectively. In addition, the activity, negative = inhibition in assay [5] is 10.5% (inactive). For the same compound, the compound was classed as inactive in assay [8]. The Potency entry in assay [9], in assay [12], in assay [13], in [14] and in [15] was “inactive” each time. The results for the max response in [11] (setting [19]) and in assay [11] (setting [20]) were 22.2% and 28.8%, respectively.

Regarding `CN(C)C(=O)c1ccc(-c2cc(-n3ccnc3)ncn2)cc1`, the Potency in assay [1] was > 11.4 µM (inactive); in assay [6], > 46 µM (inactive); in [7], > 46 µM (inactive); in assay [12], 10 µM (active); in [13], 12.6 µM (active). Also, the values for the activity change, negative = inhibition in assay [2], in assay [4] and in assay [11] were -15.5% (inactive), 7.69% (inactive) and 4.31% (inactive), respectively. Besides, the activity, negative = inhibition in assay [5] was 7.04% (inactive). For the same compound, the result in assay [8] was inactive. The Potency result in assay [9], in [14] and in assay [15] was “inactive” in each case. Further, the max response in assay [11] (setting [19]) amounted to 14.1%; in assay [11] (setting [20]), 16.5%.

Turning to `N#Cc1cccc(-c2nc3cnc(N4CCOCC4)nc3n(C3CC3)c2=O)c1`, the Potency in assay [3] was 2.51 µM (active); in assay [6] it was > 9.22 µM (inactive); in assay [7] it was > 46 µM (inactive); in [18], 3.16 µM (active). The outcome in assay [8] was inactive. Moreover, the Potency entry in assay [9], in [16], in assay [17], in [13], in assay [14] and in assay [15] was “inactive” in each case. The activity change, negative = inhibition in assay [11] is -2.2% (inactive). Also, the max response in assay [11] (setting [19]) was 17.6%; in assay [11] (setting [20]) it was 13.2%.
